The structures appear in SMILES notation. Active and inactive are the calls of the source.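 The calls were made as follows: active = compounds whose fitted half-maximal cell-killing potency is at most twice their top tested dose; inconclusive = flat curve with 30 to 70% signal loss, or poor fit; inactive = the rest.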

This assay can be described thus: loss of viability in embryonic kidney cells – cell-based, HEK293T, ATP luminescence, dry powder, cytotoxicity control, dose response (AID 652119). Conditions: CellTiter-Glo ATP luminescence, 48 h; series mostly up to 26 µM; activity change, negative = cytotoxicity: at the top concentration.
For the compound `CCOC(=O)C1(CCOc2ccccc2)CCN(C(=O)OC(C)(C)C)CC1`, the “activity change, negative = cytotoxicity” value was -9.74% (inactive).
Take `CCOC(=O)C1(CCOc2ccccc2)CCN(Cc2ccc(O)cc2)CC1`: the “activity change, negative = cytotoxicity” value is -0.127% (inactive).
`C=CCOc1ccc(CN2CCC(CCOc3ccccc3)(C(=O)O)CC2)cc1Cl`: the “activity change, negative = cytotoxicity” value was 12.4% (inactive).
Consider `C=CCOc1ccc(CN2CCC(CCOc3ccccc3)(C(=O)N(C)CC)CC2)cc1Cl`, for which the “activity change, negative = cytotoxicity” value is -2.65% (inactive).
On to `CC(C)OC(=O)C1(CCOc2ccccc2)CCN(Cc2ccc(O)c(Cl)c2)CC1`, for which the “activity change, negative = cytotoxicity” value is -10.5% (inactive).
Take `C/C1=C\[C@@H](O)C(C)(C)CCCC2(C)OC2C[C@@H]1OC(=O)c1ccc(O)cc1` (stereo not given in full): the “activity change, negative = cytotoxicity” value was -1.63% (inactive).
As to `CCOC(=O)C1(Cc2ccccc2)CCN(Cc2ccc(O)c(Cl)c2)CC1`, the “activity change, negative = cytotoxicity” value is -9.71% (inactive).
The result for `O=C(NC1CCCC1)C1(CCOc2ccccc2)CCN(Cc2ccc(O)c(Cl)c2)CC1` reads -9.61% (inactive); that for `CCOC(=O)C1(CCOc2ccccc2)CCN(Cc2ccc(O)c(Cl)c2)CC1`, -2.14% (inactive).
Regarding `CCOC(=O)C1(CCOc2ccccc2)CCN(C(=O)c2ccc(O)c(Cl)c2)CC1`, the “activity change, negative = cytotoxicity” value was -6.97% (inactive).

These data come from PubChem BioAssay AID652119 (Broad Institute, 2013).
